Assay [1] concerns Plasmodium falciparum Sir2 (PF13_0152, Sir2A). Description: Plasmodium falciparum Sir2A binding compounds – biochemical, small-molecule microarray, 635 nm fluorescence, primary screen (AID 1098).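 Also: score merges spot fluorescence intensity with its signal-to-noise ratio.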 The settings on record: fluorescence 635 nm, higher = more signal.
Assay [2] in a line: probe aDKK1 binding to arrayed compounds – biochemical, biotinylated probe, 635/667 nm fluorescence, primary screen (AID 1099).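 Also: score merges 667nm spot fluorescence with signal to noise across triplicate slides.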 The following applies: small-molecule microarray, higher = more signal.
A short description of assay [3]: probe aCHRDL2 binding to arrayed compounds – biochemical, biotinylated probe, 635/667 nm fluorescence, primary screen (AID 1100). The following applies: small-molecule microarray, higher = more signal.
The nature of assay [4]: change in splice reporter luminescence, either direction, cell-based, HEK293, spliceosome inhibition project, primary screen (AID 1101).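 Also: HEK293 cells carrying a splicing-competent luciferase reporter gene; test concentration not given here.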 The following applies: HEK293 splicing luciferase reporter, 24 h, higher = more signal, called active from +8 up or from −8 down. In general terms: In a reporter assay the amount or activity of a reporter protein is the signal.
Assay [5] addresses Fibroblast growth factor 10 (Homo sapiens) (UniProt O15520). Kind of assay: compounds binding fibroblast growth factor 10 – biochemical, small-molecule microarray, 635 nm fluorescence, primary screen (AID 1102). The following applies: FGF10 binding, fluorescence 635 nm, higher = more signal.
In assay [6] the test system is glycogen synthase kinase-3 (GSK3A per assay name; protocol says GSK3B). Description: compounds binding glycogen synthase kinase-3 – biochemical, small-molecule microarray, 635 nm fluorescence, GSK3A, primary screen (AID 1103). Also: the record names both GSK3A and GSK3B. The settings on record: fluorescence 635 nm, higher = more signal.
For assay [7], the target named is Epidermal growth factor receptor (Homo sapiens) (UniProt P00533). Description: compounds binding epidermal growth factor receptor – biochemical, small-molecule microarray, 635 nm fluorescence, primary screen (AID 1104).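 Also: score merges 667 nm emission intensity with spot signal to noise over triplicate slides.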 The settings on record: EGFR binding, higher = more signal.
Chain of Epidermal growth factor receptor (Homo sapiens) (P00533 whole entry, looked up): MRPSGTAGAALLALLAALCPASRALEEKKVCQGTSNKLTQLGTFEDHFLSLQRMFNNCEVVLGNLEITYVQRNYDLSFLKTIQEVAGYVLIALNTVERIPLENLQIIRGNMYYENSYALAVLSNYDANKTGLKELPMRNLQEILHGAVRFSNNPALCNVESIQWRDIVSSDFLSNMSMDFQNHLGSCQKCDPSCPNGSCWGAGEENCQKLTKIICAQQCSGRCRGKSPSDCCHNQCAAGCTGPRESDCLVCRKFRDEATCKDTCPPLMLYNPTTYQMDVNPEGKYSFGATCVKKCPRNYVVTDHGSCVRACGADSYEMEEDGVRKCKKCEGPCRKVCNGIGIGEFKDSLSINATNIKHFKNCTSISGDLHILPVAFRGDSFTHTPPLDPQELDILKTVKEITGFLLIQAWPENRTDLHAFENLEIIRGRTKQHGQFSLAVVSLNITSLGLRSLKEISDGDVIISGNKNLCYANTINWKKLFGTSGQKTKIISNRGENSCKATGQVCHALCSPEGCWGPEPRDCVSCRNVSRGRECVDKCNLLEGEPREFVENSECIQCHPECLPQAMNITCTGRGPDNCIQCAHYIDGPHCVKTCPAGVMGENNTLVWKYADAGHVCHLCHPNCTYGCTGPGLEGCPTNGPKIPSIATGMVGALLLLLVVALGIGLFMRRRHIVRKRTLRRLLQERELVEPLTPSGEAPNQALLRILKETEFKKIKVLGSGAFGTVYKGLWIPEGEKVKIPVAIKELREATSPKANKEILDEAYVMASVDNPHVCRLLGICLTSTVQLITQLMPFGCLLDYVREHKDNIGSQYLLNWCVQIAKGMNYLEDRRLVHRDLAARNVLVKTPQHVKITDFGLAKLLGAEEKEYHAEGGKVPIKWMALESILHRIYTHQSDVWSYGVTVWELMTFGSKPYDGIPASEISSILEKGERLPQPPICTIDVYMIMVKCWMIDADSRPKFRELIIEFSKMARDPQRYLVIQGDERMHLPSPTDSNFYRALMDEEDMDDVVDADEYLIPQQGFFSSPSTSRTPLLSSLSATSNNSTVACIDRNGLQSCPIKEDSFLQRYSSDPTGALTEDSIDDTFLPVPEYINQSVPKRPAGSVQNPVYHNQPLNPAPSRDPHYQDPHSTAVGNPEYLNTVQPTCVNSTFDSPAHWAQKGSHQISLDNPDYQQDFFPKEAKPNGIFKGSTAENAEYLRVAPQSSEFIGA
The target in assay [8] is Follistatin-related protein 3 (Homo sapiens) (UniProt O95633). Kind of assay: compounds binding follistatin-related protein 3 – biochemical, small-molecule microarray, 635 nm fluorescence, primary screen (AID 1105).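 Also: score merges emission near 667 nm and signal to noise per printed spot across three slides.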 The following applies: FSTL3 binding, higher = more signal.
Chain of Follistatin-related protein 3 (Homo sapiens) (O95633 whole entry, looked up): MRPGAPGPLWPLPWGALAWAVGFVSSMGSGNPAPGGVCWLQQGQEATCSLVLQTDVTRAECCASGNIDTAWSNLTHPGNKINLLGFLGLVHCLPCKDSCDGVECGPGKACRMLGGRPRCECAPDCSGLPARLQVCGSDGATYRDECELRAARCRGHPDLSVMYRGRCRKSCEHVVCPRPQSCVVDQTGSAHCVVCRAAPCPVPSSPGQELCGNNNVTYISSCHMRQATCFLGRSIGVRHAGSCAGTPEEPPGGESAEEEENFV
The target in assay [9] is Dickkopf-related protein 1 (Homo sapiens) (UniProt O94907). Description: small molecules binding DKK1 protein – biochemical, small-molecule microarray, 635 nm fluorescence scan, primary screen (AID 1106).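 Also: score merges emission near 667 nm with signal to noise over three replicate slides.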 The settings on record: higher = more signal.
Chain of Dickkopf-related protein 1 (Homo sapiens) (O94907 whole entry, looked up): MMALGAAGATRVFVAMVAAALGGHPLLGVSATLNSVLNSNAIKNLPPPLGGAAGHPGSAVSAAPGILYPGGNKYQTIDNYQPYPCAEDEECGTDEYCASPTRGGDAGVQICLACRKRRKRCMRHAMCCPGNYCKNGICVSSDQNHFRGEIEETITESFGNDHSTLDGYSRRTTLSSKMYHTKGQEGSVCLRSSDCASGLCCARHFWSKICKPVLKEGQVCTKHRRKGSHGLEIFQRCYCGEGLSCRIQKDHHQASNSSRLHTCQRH
The test system of assay [10] is Inhibin beta A chain (activin A). Description: small molecules binding activin A – biochemical, small-molecule microarray, 635 nm fluorescence scan, primary screen (AID 1107).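 Also: mouse activin A protein probed at 4.33 µg/mL on printed slides; score merges bound-protein fluorescence near 667 nm with spot signal-to-noise.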 The settings on record: INHBA, higher = more signal.
Assay [11] deals with Human papillomavirus type 1a protein E7 (residues 44-93). Kind of assay: small molecules binding HPV E7 44-93 – biochemical, small-molecule microarray, residues 44-93, 635 nm fluorescence, primary screen (AID 1108).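 Also: E7 fragment applied at 1 µg/mL in TBST for 1 h at 4 C; score combines spot fluorescence with its signal to noise ratio.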 The following applies: fluorescence 635 nm, higher = more signal.
Assay [12] in a line: hepatitis C replication reporter changes, two-sided – Huh7 cells, luciferase reporter, HCV replication inhibitor project, primary screen (AID 1109).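 Also: huh7 hepatoma cells harbouring a luciferase neomycin HCV replicon reporter; luciferase luminescence as measure of HCV replicon replication; test concentration not given here.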 The following applies: Huh7 HCV replicon luciferase reporter, 48 h; higher = more signal.
Assay [13] has as its target Left-right determination factor 2 (Homo sapiens) (UniProt O00292). Kind of assay: small molecules binding LEFTY2 protein – biochemical, small-molecule microarray, 635 nm fluorescence scan, primary screen (AID 1110). The settings on record: higher = more signal.
The target of assay [14] is Calmodulin-1 (Homo sapiens) (UniProt P0DP23). Description: small molecules binding calmodulin-1 with EGTA – biochemical, small-molecule microarray, Cy5-labelled CALM1, profiling panel (AID 1111).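 Also: labelled calmodulin applied in Tris saline Tween buffer holding calcium plus EGTA and DTT.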 The settings on record: Cy5-CALM1 binding fluorescence, higher = more signal.
The target is the same in assay [15]. Description: small molecules binding Ca-loaded calmodulin-1 – biochemical, small-molecule microarray, Cy5-labelled CALM1, plus calcium, artefact control for SMM control-protein annotation, profiling panel (AID 1112).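 Also: score merges spot fluorescence with signal to noise from triplicate slides.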 The following applies: Cy5-CALM1 binding fluorescence, higher = more signal.
Assay [16] in a line: probe aWnt5a binding to arrayed compounds – biochemical, biotinylated probe, 635/667 nm fluorescence, primary screen (AID 1113).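 Also: score merges 667 nm fluorescence intensity with signal-to-noise per printed feature.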 The settings on record: small-molecule microarray, higher = more signal.
Assay [17] is described as follows: probe aShh binding to arrayed compounds – biochemical, biotinylated probe, 635/667 nm fluorescence, primary screen (AID 1114).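 Also: probe is biotin-labelled aShh protein from a stem cell growth factor screen; measures binding of labelled protein to compounds printed on the slide; score merges feature fluorescence at 667 nm with signal-to-noise.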 The settings on record: small-molecule microarray, higher = more signal.
Assay [18] is described as follows: probe aNog binding to arrayed compounds – biochemical, biotinylated probe, 635/667 nm fluorescence, primary screen (AID 1115).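 Also: probe is biotinylated aNog protein used at 0.15 µg/mL for 1 h at 4 C; z-score combines 667 nm fluorescence of each spot with its signal to noise.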 The settings on record: small-molecule microarray, higher = more signal.
Assay [19] has as its target Torsin-1A-interacting protein 1 (Homo sapiens) (UniProt Q5JTV8). Description: compound microarray binding of lysate hLAP1 – cell lysate, small-molecule microarray, COS7 lysate, 635/667 nm fluorescence, primary screen (AID 1116). The settings on record: 635 nm fluorescence, higher = more signal.
Assay [20] concerns the target Alpha-bungarotoxin (Bungarus multicinctus) (UniProt P60615). Kind of assay: compounds binding labelled alpha-BTX control protein – biochemical, small-molecule microarray, Alexa647 label, 635/667 nm fluorescence, artefact control for SMM control protein annotation, profiling panel (AID 1117). The settings on record: alpha-BTX-A647 binding fluorescence, higher = more signal.

Activity calls are given as the source filed them.

Chain of Alpha-bungarotoxin (Bungarus multicinctus) (P60615 whole entry, looked up): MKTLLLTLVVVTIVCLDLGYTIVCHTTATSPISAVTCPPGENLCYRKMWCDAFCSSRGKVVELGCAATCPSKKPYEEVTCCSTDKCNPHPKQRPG
Chain of Torsin-1A-interacting protein 1 (Homo sapiens) (Q5JTV8 whole entry, looked up): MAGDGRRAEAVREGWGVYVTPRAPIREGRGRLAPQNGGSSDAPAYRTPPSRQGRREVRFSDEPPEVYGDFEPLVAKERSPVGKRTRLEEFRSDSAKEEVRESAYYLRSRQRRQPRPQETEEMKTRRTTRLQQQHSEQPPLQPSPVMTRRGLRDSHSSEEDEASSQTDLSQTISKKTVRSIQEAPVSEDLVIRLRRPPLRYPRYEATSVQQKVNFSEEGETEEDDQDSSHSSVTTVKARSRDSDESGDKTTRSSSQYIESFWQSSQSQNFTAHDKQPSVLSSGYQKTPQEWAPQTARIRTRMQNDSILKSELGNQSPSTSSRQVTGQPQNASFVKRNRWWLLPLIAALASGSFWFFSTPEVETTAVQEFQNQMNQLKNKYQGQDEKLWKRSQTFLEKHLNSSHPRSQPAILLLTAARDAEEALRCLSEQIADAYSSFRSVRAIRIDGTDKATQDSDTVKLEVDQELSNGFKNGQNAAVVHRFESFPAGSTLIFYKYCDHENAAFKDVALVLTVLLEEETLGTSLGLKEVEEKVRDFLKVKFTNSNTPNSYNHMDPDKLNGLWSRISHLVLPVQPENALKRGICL
Chain of Left-right determination factor 2 (Homo sapiens) (O00292 whole entry, looked up): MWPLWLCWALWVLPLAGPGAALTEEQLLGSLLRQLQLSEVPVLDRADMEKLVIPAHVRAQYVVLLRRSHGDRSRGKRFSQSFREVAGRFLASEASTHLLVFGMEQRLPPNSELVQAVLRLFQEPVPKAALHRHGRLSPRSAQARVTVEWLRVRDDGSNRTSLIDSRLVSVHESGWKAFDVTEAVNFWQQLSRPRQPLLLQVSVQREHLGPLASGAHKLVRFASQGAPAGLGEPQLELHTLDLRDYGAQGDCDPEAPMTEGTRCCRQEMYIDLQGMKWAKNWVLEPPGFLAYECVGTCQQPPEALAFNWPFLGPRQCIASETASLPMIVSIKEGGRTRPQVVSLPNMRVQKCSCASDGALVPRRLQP
Chain of Fibroblast growth factor 10 (Homo sapiens) (O15520 whole entry, looked up): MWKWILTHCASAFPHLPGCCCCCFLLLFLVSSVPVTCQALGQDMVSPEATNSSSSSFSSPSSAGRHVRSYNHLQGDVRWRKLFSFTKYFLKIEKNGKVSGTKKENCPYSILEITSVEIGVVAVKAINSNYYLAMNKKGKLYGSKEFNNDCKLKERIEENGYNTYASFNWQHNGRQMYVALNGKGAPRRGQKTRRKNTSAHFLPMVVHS

Take `CC(CCN1CCc2nc(-c3ccccc3)c(-c3ccccc3)cc2C1)=NO[C@@H](C)c1cn([C@H](CO)Cc2ccccc2)nn1`: the composite z-score in [1] was 0.0154; in [2], -0.336; in assay [3] it was 0.119; in [5], -0.105; in assay [6] it was -0.335; in [7] it was 0.209. The composite z-score is 0.176 in assay [8]; 0.175 in assay [9]; 1.13 in [10]; -0.127 in assay [11]; 0.555 in assay [13]; 0.0845 in assay [14]. For the same compound, the composite z-score in assay [15] was 0.444; in [16] it was -0.139; in [17], -0.221; in [18], -0.305; in assay [19], -0.273; in assay [20] it was 1.42. The z-score was -1.26 (inactive) in assay [4] and -0.985 in assay [12].

Consider `Cc1ccc(S(=O)(=O)N[C@@H]2COC(=O)[C@H](C)COC(=O)CC=C[C@H]2C)cc1`, for which the composite z-score is -0.0259 in [1]; -0.291 in assay [2]; -0.589 in assay [3]; 0.66 in assay [5]; 0.771 in assay [6]; 0.751 in [7]. For the same compound, the composite z-score in [8] is 1.41; in assay [9], 1.8; in assay [10], 1.16; in assay [11], -0.45; in [13], 0.602; in assay [14], -0.163. Besides, the composite z-score in assay [15] was -0.964; in assay [16], -0.13; in assay [17], -0.117; in assay [18], -0.425; in assay [19] it was 0.438; in [20] it was 0.0762. In addition, the values for the z-score in [4] and in [12] were 0.159 (inactive) and 0.668, respectively.

Regarding `Cc1ccc(C2CC=C(C(=O)O)CN2S(=O)(=O)c2ccc(C)cc2)cc1` (stereo not given), the composite z-score in [1] was found to be 1.3; in assay [2], 0.135; in [3], 0.665; in [5] it was 0.31; in [6], 0.834; in assay [7] it was 0.201. Moreover, the composite z-score in assay [8] was 0.338; in assay [9] it was 0.0374; in assay [10], 0.584; in [11], 1.35; in assay [13] it was -0.403; in assay [14], 0.189. Besides, the composite z-score in [15] was 0.15; in [16], 0.0018; in assay [17], -0.271; in assay [18] it was 0.241; in assay [19], 0.743; in [20], 0.802. For the same compound, the z-score in assay [4] is -0.16 (inactive); in [12], 0.602.

For the compound `CC(=O)OC[C@H]1O[C@H](CCON=C[C@@H](C)[C@H](OCc2ccccc2)C(C)C)C=C[C@@H]1OC(C)=O`, the composite z-score in assay [1] was 0.343; in [2], -0.36; in assay [3], -0.743; in [5], 0.2; in assay [6], 0.608; in assay [7] it was 0.365. Also, the composite z-score is 0.274 in assay [8]; 0.564 in [9]; -0.0819 in assay [10]; 0.837 in [11]; 0.646 in assay [13]; -0.501 in [14]. Also, the composite z-score is -0.911 in [15]; 0.0181 in assay [16]; -0.214 in assay [17]; -0.215 in [18]; 0.619 in assay [19]; 0.13 in assay [20]. In addition, the z-score in assay [4] was 0.244 (inactive); in [12], -0.461.

Regarding `NCCCCCNC(=O)[C@@H]1C[C@@H]2C(=O)N3CCC[C@H]3C(=O)N2[C@@H]1c1cccc(OCCO)c1`, the composite z-score in assay [1] came to 0.963; in assay [2] it was 1.61; in assay [3] it was 0.948; in assay [5], 0.506; in assay [6] it was 0.821; in [7], 0.515. The composite z-score came out at 0.984 in assay [8]; 1.17 in assay [9]; 1.63 in assay [10]; 0.933 in [11]; 0.781 in assay [13]; 1.38 in [14]. Further, the composite z-score came to 0.929 in [15]; 0.0024 in assay [16]; 0.315 in assay [17]; 1.55 in assay [18]; 1.72 in assay [19]; 0.482 in assay [20]. The z-score in assay [4] is -0.298 (inactive); in assay [12], -1.03.

The values above are taken from PubChem BioAssay.
